# According to article PMC7862700, “An all-to-all approach to the identification of sequence-specific readers for epigenetic DNA modifications on cytosine”:
# Assays:
# Assay in all cases: DAPPL (digital affinity profiling via proximity ligation, sequencing); 10 mM Tris-HCl pH 7.5, 50 mM NaCl, 1 mM DTT, 4% glycerol, room temperature, 30 min; GST-TFs on glutathione beads, 16-mer random dsDNA library, 0.1% formaldehyde crosslink after washing; high values mean tight binding
# Conditions in all cases: protein: recombinant; tags: N-terminal GST; dsDNA, one strand shown
# [1] = molecular target: T1, ERF (Homo sapiens, UniProt P50548 1-548)
# T1 sequence: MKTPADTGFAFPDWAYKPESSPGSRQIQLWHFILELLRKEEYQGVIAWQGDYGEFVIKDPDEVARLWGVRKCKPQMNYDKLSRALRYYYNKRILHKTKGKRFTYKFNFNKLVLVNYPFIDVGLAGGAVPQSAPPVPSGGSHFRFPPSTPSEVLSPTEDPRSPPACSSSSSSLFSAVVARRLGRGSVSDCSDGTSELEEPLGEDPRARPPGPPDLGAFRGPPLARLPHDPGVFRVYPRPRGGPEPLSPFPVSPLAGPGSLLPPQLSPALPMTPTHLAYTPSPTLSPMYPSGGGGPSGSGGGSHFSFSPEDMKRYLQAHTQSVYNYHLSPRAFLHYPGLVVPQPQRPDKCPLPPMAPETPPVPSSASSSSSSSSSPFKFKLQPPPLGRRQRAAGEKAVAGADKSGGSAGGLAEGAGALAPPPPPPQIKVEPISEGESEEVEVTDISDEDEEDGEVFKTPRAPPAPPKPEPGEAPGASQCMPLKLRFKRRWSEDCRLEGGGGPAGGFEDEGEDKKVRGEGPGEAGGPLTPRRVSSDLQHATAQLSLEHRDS
# Summary of the method: (§1)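 Yeast served to express human transcription factors as GST fusions, which were then captured on glutathione beads and labelled with DNA barcodes. Pooled with a tag-only sample, they were incubated with 200 nmole of a 16-mer random double-stranded DNA library for 30 min at room temperature in Tris/NaCl/DTT/glycerol buffer, washed, crosslinked with 0.1% formaldehyde, ligated by proximity, amplified by PCR and sequenced. Dividing each hexamer's read frequency for a factor by its frequency for the tag-only sample gives the binding signal.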
# [2] = molecular target: T2, ETV3L (Homo sapiens, UniProt Q6ZN32 1-361)
# T2 sequence: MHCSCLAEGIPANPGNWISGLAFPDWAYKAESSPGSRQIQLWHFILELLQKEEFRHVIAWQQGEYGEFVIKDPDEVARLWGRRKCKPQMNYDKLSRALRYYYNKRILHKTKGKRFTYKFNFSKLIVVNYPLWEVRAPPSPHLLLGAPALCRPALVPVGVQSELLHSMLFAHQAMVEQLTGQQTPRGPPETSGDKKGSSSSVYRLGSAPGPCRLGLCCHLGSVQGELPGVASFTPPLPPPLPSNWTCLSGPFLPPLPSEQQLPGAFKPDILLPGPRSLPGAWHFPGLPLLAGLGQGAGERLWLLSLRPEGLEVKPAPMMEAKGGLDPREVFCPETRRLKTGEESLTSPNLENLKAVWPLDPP
# Summary of the method: as §1
# [3] = molecular target: T3, ETS2 (Homo sapiens, UniProt P15036 1-469)
# T3 sequence: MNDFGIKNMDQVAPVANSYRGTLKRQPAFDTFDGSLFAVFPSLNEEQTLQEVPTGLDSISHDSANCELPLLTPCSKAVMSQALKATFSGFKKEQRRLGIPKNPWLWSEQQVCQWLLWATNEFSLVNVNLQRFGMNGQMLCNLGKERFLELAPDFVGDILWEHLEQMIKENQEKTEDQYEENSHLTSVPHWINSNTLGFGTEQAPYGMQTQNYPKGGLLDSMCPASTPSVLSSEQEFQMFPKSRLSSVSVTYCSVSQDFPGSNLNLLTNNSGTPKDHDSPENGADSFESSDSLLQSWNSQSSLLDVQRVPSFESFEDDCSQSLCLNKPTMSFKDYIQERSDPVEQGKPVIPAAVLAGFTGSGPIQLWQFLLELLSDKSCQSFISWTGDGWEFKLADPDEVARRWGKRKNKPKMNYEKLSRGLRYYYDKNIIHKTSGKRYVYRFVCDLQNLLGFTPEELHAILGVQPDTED
# Summary of the method: as §1
# [4] = molecular target: T4, SPDEF (Homo sapiens, UniProt O95238 1-335)
# T4 sequence: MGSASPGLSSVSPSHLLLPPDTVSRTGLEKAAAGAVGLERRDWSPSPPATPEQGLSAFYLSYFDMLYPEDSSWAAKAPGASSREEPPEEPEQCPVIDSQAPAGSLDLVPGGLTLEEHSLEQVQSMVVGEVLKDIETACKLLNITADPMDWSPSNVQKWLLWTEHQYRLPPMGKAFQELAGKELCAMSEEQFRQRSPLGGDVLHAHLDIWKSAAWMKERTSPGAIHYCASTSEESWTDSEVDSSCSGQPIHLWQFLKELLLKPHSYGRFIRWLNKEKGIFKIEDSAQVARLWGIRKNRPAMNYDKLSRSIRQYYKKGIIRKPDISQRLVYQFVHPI
# Summary of the method: as §1
# [5] = molecular target: T5, ETV7 (Homo sapiens, UniProt Q9Y603 1-341)
# T5 sequence: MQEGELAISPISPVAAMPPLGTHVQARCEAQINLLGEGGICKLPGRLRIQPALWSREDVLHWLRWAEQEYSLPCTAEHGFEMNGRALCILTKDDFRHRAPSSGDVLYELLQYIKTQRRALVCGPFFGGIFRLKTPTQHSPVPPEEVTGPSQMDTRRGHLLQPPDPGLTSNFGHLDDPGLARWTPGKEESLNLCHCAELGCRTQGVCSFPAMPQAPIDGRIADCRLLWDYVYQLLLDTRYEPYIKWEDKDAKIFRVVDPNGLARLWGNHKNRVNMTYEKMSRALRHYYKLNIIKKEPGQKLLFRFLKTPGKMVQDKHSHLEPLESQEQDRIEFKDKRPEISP
# Summary of the method: as §1
# [6] = molecular target: T6, ELF5 (Homo sapiens, UniProt Q9UKW6-2 1-255)
# T6 sequence: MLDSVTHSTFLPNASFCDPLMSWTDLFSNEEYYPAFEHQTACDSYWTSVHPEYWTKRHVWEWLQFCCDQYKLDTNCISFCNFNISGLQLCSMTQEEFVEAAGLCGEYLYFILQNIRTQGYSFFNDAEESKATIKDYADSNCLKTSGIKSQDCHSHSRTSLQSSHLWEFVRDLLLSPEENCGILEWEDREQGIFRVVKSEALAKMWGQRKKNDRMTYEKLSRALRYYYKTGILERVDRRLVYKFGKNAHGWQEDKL
# Summary of the method: as §1
# [7] = molecular target: T7, ETV3 (Homo sapiens, UniProt P41162-2 1-143)
# T7 sequence: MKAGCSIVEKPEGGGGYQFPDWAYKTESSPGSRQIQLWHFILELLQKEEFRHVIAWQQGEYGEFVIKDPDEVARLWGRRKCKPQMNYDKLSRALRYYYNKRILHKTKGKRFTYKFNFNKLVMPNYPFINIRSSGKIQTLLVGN
# Summary of the method: as §1
# [8] = molecular target: ETV6 (Homo sapiens, UniProt P41212 1-452)
# ETV6, sequence (P41212 whole entry): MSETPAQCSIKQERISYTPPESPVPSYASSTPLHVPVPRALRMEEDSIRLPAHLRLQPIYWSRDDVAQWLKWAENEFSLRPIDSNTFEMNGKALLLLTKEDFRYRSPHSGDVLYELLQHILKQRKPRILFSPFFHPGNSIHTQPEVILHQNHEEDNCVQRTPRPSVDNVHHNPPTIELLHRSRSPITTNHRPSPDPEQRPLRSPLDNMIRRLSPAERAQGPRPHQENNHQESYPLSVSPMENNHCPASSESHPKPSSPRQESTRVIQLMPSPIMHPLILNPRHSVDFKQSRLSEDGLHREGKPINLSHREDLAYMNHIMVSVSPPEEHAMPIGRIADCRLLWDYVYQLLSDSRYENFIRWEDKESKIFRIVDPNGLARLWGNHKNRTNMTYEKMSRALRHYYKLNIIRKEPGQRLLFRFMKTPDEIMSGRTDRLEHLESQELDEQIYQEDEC
# Summary of the method: as §1
Sequence,binding signal [1],binding signal [2],binding signal [3],binding signal [4],binding signal [5],binding signal [6],binding signal [7],binding signal [8]
TAACGA,"1.03 fold enrichment (6-mer frequency, TF over GST control)","1.04 fold enrichment (6-mer frequency, TF over GST control)","1.12 fold enrichment (6-mer frequency, TF over GST control)","1.16 fold enrichment (6-mer frequency, TF over GST control)","1.1 fold enrichment (6-mer frequency, TF over GST control)","1.06 fold enrichment (6-mer frequency, TF over GST control)","1.06 fold enrichment (6-mer frequency, TF over GST control)","1.08 fold enrichment (6-mer frequency, TF over GST control)"
TCTGTG,"1.15 fold enrichment (6-mer frequency, TF over GST control)","1.2 fold enrichment (6-mer frequency, TF over GST control)","1.13 fold enrichment (6-mer frequency, TF over GST control)","1.06 fold enrichment (6-mer frequency, TF over GST control)","1.26 fold enrichment (6-mer frequency, TF over GST control)","1.04 fold enrichment (6-mer frequency, TF over GST control)","1.04 fold enrichment (6-mer frequency, TF over GST control)","1.07 fold enrichment (6-mer frequency, TF over GST control)"
ACCCCA,"1.08 fold enrichment (6-mer frequency, TF over GST control)","1.09 fold enrichment (6-mer frequency, TF over GST control)","1.15 fold enrichment (6-mer frequency, TF over GST control)","1.02 fold enrichment (6-mer frequency, TF over GST control)","1.06 fold enrichment (6-mer frequency, TF over GST control)","1.04 fold enrichment (6-mer frequency, TF over GST control)","1.09 fold enrichment (6-mer frequency, TF over GST control)","1.02 fold enrichment (6-mer frequency, TF over GST control)"
TTGATC,"1.23 fold enrichment (6-mer frequency, TF over GST control)","1.2 fold enrichment (6-mer frequency, TF over GST control)","1.1 fold enrichment (6-mer frequency, TF over GST control)","1.24 fold enrichment (6-mer frequency, TF over GST control)","1.08 fold enrichment (6-mer frequency, TF over GST control)","1.21 fold enrichment (6-mer frequency, TF over GST control)","1.26 fold enrichment (6-mer frequency, TF over GST control)","1.09 fold enrichment (6-mer frequency, TF over GST control)"
GTACAT,"1.36 fold enrichment (6-mer frequency, TF over GST control)","1.32 fold enrichment (6-mer frequency, TF over GST control)","1.36 fold enrichment (6-mer frequency, TF over GST control)","2.06 fold enrichment (6-mer frequency, TF over GST control)","1.53 fold enrichment (6-mer frequency, TF over GST control)","1.3 fold enrichment (6-mer frequency, TF over GST control)","1.34 fold enrichment (6-mer frequency, TF over GST control)","1.4 fold enrichment (6-mer frequency, TF over GST control)"
CGCTTA,"1.31 fold enrichment (6-mer frequency, TF over GST control)","1.3 fold enrichment (6-mer frequency, TF over GST control)","1.25 fold enrichment (6-mer frequency, TF over GST control)","1.3 fold enrichment (6-mer frequency, TF over GST control)","1.31 fold enrichment (6-mer frequency, TF over GST control)","1.19 fold enrichment (6-mer frequency, TF over GST control)","1.34 fold enrichment (6-mer frequency, TF over GST control)","1.11 fold enrichment (6-mer frequency, TF over GST control)"
ACCTTC,"1.92 fold enrichment (6-mer frequency, TF over GST control)","1.75 fold enrichment (6-mer frequency, TF over GST control)","1.89 fold enrichment (6-mer frequency, TF over GST control)","2.02 fold enrichment (6-mer frequency, TF over GST control)","1.79 fold enrichment (6-mer frequency, TF over GST control)","2.19 fold enrichment (6-mer frequency, TF over GST control)","1.8 fold enrichment (6-mer frequency, TF over GST control)","1.96 fold enrichment (6-mer frequency, TF over GST control)"
